Measured values as given in PubChem BioAssay AID1508600 (Functional Genomics Laboratory (NCATS/FGL), 2020).
The campaign covered roughly 53,000 sequences. About 3,700 (7%) were called active. The entries come from a sample that favours actives as a whole. A number with no mark means an inactive call.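 Rule for the calls: active = gene knockdowns whose robust z-score for IL-1 alpha signal is at least 2 or at most -2, so actives lie on both sides; inactive = the rest.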

Test: Components of the Cytosolic LPS Sensing Pathway: Gene Identification via Genome-wide siRNA Screen;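 note: robust z of the log signal after scaling to non-targeting control siRNA wells of the plate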
Conditions: RAW264.7 macrophages, IL-1a HTRF, actives lie on both sides, screened at 100 nM (by protocol), cells primed 5 h with Pam3CSK4 first
In short: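 RAW264.7 mouse macrophages reverse-transfected with single siRNAs (100 nM final) for 48h, primed with Pam3CSK4 for 5 hours, then transfected with LipidA for 24 hour. Supernatant IL-1a read by HTRF; values normalized to negative-control median, log-transformed robust z-scores.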

Sequence | z-score
GGUUUUAGUAAACUUCCCATT against Fam76b | -0.692
UUAAGCCGCUUUUGAAGCUTT against Olfr1200 | 0.812
GGACCUAUAGUUCAACAAGTT against Pcf11 | 1.08
GCUUCGACAAAAGAAGAUGTT against Ccdc174 | -0.373
GGGAUAAAAACCAUGGUUUTT against Pramel27 | 0.113
GGAGAUCGACCUGUCUAUGTT against Cep164 | 0.988
GAGCAUCCGCUACUUGGUATT against Nmnat1 | 0.0484
GCUUCUAAUUGGAGAUUGCTT against Bex3 | -1.39
GGCCUGCUUCAAACAGUUUTT against Slc1a6 | 0.648
UCUUACAAACUAGCUCUCCTT against Crabp2 | -0.777
GGCAUUCCUCUUGAAUAUUTT against Dck | -0.805
GCUUCUCAGAAGAUGUACUTT against Rgs16 | -1.06
UUUGAACAGUCACUCCUCGTT against Ipcef1 | 2.18 (active)
CCCAGGUUCCGGAGAACAATT against Abcc5 | 2.14 (active)
GCUAAACGAGUUAUUGGUGTT against Ecpas | 0.829
GGAUUUCAAACACGUCUUUTT against Asic5 | 0.222
GCUCAUCGGAGAGUUCUAUTT against Ube2h | 0.594
GGACAUUGAGUCAAAAAUCTT against Slc19a2 | -0.966
GCUUACAUUAAAGGAUAUGTT against Rab5c | 2.17 (active)
GCCGGUGACUUUCUAAUUUTT against Yrdc | -1.32
GGAGAGGUGGUAUUGUUGGTT against Olfr1297 | 0.29
GCUUAGAUCUUACCCACCCTT against Ptcra | 2.52 (active)

Sequence | z-score
GGAUUUGAGCGAUAUGAGCTT against Tex12 | -3.29 (active)
CGCUCUUUCAGCACAAGAATT against Zfp422 | -1.57
CGAUGGAAGUUUAAACCUCTT against Htr1a | 0.326
GGAUGAGGACAAGUGCUCUTT against Agpat4 | -3.47 (active)
CGGUUCUGGUGCAUUCACATT against Olfr242 | -2.06 (active)
GGAGAUAAAUGUGUAGACCTT against Matn3 | 0.915
GGCGGCCUAUAUGAGGUUCTT against Cftr | 0.548
CCAACUUUCUCUUAGGAAATT against Igfl3 | -0.487
GGAAACCUGAUUGCAUAUGTT against Nup37 | -0.259
CCUGAAGCCUCAAUACACATT against Ugt1a1 | 0.967
GCAAUAGAAAAGUCCGUGGTT against Rbsn | -1.12
GGAGGAUUCCCUCUAUAUUTT against Slc33a1 | 0.118
GGAUUAUUUUAAGUGGAGATT against Dna2 | -0.103
GCCAUGCACUAACUUGAAUTT against Adamts4 | -0.0391
GGAGAAAGACAUCAGAAAGTT against Rdh16f2 | 0.942
GGAGACGAGAAACAAACCCTT against Diaph2 | 1.68
GCAUAAUGGAUGGAAAGUCTT against Tasp1 | 1.1
CCUGCUAUACAUUGAACCCTT against Lhcgr | 2.52 (active)
GGAUCUCUCUUUCCUCCUCTT against Gli1 | 0.0792
GGAAGUGGACCAUUUCUUUTT against Olfr1359 | 0.719
GGAUUGAGUCCUAUGAAGGTT against Stard3nl | -1.09
GGGAGAAACGCAUCUUAUCTT against Ngly1 | 2.38 (active)

Sequence | z-score
CCUAAUCUUCGUGCUUUACTT against Minpp1 | 1.4
GCUCAGUUUCUCAUGAAACTT against Tespa1 | 0.206
GGAGAUCCUAGGCUUGAACTT against Vsx2 | 0.279
GCGUGUAGGAAUAAUACCUTT against Psmc6 | -2.66 (active)
GCAGGAGUAAGAAUGAAUGTT against Luzp1 | 0.999
GCUUUCUUAGCAUUAAAUCTT against Zkscan3 | -0.274
CCUUAGAUAUCUACUGUAATT against Trim2 | 1.37
GGUCUGGUCAUCUCAGUUUTT against Tmem159 | 3.53 (active)
GAAGGAAGAAUAUUGGCCCTT against Il17rd | -1.88
GGUUUCUGCCAUCCAUCAGTT against Zfa-ps | -0.705
GGAGUCUUCUCAAUUUGACTT against Olfr1105 | -0.617
GGCCCUCAAAAAUCACGAGTT against Ehd1 | 1.11
GGAAGUCCACAUUGCUGGUTT against Slc2a9 | 1.85
GGACCAAGAGGACAUUACCTT against Tbl3 | -0.971
GCCAUUUGUCCACAAAAUGTT against Ces2g | -2.06 (active)
GGAUUUGGAAAAUUGAUGCTT against Ahi1 | 0.97
GGAAGAUCAGCCAUACUAGTT against Klrb1f | 2.12 (active)
CCUAGAAAAGUCAUUGUCATT against 3010003L21Rik | -2.08 (active)
CCUGUGCCUCGUUUUAUUUTT against Fam161a | 0.807
GGUCUUAGAUAAUGUUAGATT against Gpr26 | 0.718
GGCUUUCCAGAAGACAGAATT against Cyp2s1 | 0.469
GGUAUAUCCCUCACAAAAGTT against Dnah2 | -1.69

Sequence | z-score
GGUUAAGUUACUAACCCAGTT against 4931406C07Rik | 1.01
GAAAUCAGAAGAAAUGAAGTT against Phgr1 | -0.451
GCACCAAUAUUAGGCUGACTT against Noct | 1.73
AGUCAAGACCCAUAGAAAATT against Ociad2 | -1.87
GGCCAUUUACAAGAUGGUUTT against Hpca | -0.619
GGAAAGCUUGGACAUUAAGTT against Rps6kc1 | -0.0887
GGCUUUUCUGCCAUUUAUGTT against Sox18 | 0.23
GCGUAGCUGUAGUGAACCATT against Erh | 1.78
GGCCAUACACCUGUGACAUTT against Osr2 | 1.37
CCUGCUAUGUAAUAUAGAUTT against Eef2k | 0.0542
GCGAGUUGUUUCCAUAGUUTT against Gpr22 | -0.388
CGCGAUUCAGCUCAUUCUCTT against Slitrk1 | 0.83
GGGAAGAUGUGAUGUCUUUTT against Rab29 | -0.556
GGAGGAGUCCCAUAACUCATT against Cby2 | 1.05
GUUCCGACUGAACUUGUAUTT against Psmb3 | -2.55 (active)
GGGAAAAGAUCGACAAAGATT against Plk2 | -0.217
GGCAUUGAAUUAAAGAUACTT against Myct1 | -1.06
GGUUCUGGUUUAGAUGCUATT against H2aw | 2.36 (active)
GCUUAUGUUGUUGUGCAUUTT against Zfyve21 | 0.362
GCCCAUGUUUUUUUUUCUGTT against Olfr648 | 0.776
GGACCUACUACGUAAACCATT against Nedd4 | 0.434
GCCUUCUGAGAUAGUAGAUTT against Zcchc17 | 0.756

Sequence | z-score
GGAAGAAUGUGGGUAAAGATT against Gimap9 | -2.01 (active)
GGUAUUUAAUGGAAGCCUGTT against Acp7 | -0.537
GGAAUACUCCAGUAUCUCCTT against 9130401M01Rik | -0.753
GGUCUAUGAGAUGUUUUCUTT against Cyp2a4 | 2.78 (active)
GCAUUCAUCAAAUUUACAGTT against Prrg4 | -0.67
GGAGGCAUGAUAAGCUUCGTT against Pmm1 | -0.425
GGGAUUGUAACAGCAUCCCTT against Epha6 | 0.594
GGAGCUUACAUGGUCCCUATT against Prss37 | -0.238
GGAAAAAAUGGAAAACUGGTT against Polr1b | -0.965
GGUAGAGAAUUGAAACCUATT against Klhdc10 | -0.776
GGAGAGUGCUGUGAAGCCATT against Vegfb | -0.943
GCACAAGAAAUCGAAUAUGTT against Acr | -0.00119
GGCCUUCACUGAUGAAUGUTT against Pramel32 | -2.21 (active)
GGAGGAGAGGUACAAGAUGTT against Pcyt2 | -0.804
GCAGAUUUUGACUAAAGGATT against Sbds | -0.747
GCGGCUCAAACUCAUUUUGTT against Gm4841 | 1.21
CCGUAAGAAGGAAAACGCATT against Kcnd1 | -0.506
AAGGUCGUUUACAUGAACATT against Fbxw20 | 1.19
GGGUCCAGUAUCCAUCAAATT against Sf3a1 | -2.7 (active)
